Common to all, as to test: DAPPL (digital affinity profiling via proximity ligation, sequencing); 10 mM Tris-HCl pH 7.5, 50 mM NaCl, 1 mM DTT, 4% glycerol, room temperature, 30 min; GST-TFs on glutathione beads, 16-mer random dsDNA library, 0.1% formaldehyde crosslink after washing; high values mean tight binding
The target in experiment [1] is T1, FLI1 (Homo sapiens, UniProt Q01543 1-452).
T1 sequence: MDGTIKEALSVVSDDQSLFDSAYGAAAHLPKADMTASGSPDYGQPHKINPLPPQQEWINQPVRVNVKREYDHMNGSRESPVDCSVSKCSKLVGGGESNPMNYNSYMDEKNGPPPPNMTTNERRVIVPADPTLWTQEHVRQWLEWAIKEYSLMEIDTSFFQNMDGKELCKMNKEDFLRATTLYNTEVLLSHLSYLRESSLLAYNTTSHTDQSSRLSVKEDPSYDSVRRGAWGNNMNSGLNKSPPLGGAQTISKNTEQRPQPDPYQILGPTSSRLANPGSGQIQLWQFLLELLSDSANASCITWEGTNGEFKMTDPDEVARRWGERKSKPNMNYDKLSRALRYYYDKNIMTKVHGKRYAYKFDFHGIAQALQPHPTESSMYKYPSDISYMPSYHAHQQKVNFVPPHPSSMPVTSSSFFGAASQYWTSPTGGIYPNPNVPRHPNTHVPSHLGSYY
The settings on record: protein: recombinant; tags: N-terminal GST; dsDNA, one strand shown. The gist of the method: (§1)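 After expression in yeast as GST fusions, human transcription factors were bound to glutathione beads, DNA-barcoded and mixed with a tag-only sample. The pools were incubated with 200 nmole of a 16-mer random double-stranded DNA library in Tris/NaCl/DTT/glycerol buffer (30 min, room temperature), washed and crosslinked with 0.1% formaldehyde. Proximity ligation with BsaI/T4 ligase ran for 1 h at 37 °C, before PCR amplification and sequencing on an Illumina NextSeq500. Binding signal is a hexamer's read frequency for a factor divided by its frequency for the tag-only sample.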

The target of experiment [2] is T2, ELK1 (Homo sapiens, UniProt P19419 1-428).
T2 sequence: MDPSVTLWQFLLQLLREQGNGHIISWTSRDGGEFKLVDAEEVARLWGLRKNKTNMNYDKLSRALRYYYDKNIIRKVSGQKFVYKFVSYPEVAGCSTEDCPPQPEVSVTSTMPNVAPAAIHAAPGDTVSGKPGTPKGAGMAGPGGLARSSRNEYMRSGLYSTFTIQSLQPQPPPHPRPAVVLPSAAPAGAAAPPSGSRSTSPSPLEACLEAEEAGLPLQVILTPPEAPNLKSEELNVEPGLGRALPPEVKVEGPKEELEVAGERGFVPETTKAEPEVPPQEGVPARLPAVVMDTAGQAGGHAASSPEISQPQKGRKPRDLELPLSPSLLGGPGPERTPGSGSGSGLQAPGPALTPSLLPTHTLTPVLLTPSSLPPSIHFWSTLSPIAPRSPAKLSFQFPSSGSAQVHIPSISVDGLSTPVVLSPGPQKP
The settings on record: protein: recombinant; tags: N-terminal GST; dsDNA, one strand shown. The method in brief: as §1

The target of experiment [3] is T3, GABPA (Homo sapiens, UniProt Q06546 1-454).
T3 sequence: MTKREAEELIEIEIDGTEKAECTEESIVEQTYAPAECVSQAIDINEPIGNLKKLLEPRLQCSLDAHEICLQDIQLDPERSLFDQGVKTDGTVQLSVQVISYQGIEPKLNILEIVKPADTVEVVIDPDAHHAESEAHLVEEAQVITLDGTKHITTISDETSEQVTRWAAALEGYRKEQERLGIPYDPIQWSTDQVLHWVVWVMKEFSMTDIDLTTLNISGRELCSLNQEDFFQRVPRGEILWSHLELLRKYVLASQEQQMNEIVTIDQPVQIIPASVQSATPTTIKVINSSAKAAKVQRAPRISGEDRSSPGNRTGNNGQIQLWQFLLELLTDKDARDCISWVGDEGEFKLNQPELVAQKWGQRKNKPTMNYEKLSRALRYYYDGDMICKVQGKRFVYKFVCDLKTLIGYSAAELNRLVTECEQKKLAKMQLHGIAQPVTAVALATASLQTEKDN
Conditions: protein: recombinant; tags: N-terminal GST; dsDNA, one strand shown. The method in brief: as §1

Experiment [4] deals with T4, ERG (Homo sapiens, UniProt P11308 1-479).
T4 sequence: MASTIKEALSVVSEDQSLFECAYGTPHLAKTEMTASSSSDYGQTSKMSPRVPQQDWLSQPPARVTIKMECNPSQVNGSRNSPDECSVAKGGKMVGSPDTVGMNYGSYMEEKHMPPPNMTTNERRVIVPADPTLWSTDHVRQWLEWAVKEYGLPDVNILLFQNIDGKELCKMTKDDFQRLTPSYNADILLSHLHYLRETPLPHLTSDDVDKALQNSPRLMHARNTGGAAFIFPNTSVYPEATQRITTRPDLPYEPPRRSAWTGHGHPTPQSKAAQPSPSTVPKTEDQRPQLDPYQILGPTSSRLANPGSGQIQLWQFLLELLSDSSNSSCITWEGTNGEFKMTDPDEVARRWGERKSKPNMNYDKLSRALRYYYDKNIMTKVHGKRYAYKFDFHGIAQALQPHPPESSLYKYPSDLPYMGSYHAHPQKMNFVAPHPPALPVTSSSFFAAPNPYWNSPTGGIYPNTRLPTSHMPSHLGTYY
Conditions: protein: recombinant; tags: N-terminal GST; dsDNA, one strand shown. The method in brief: as §1

In experiment [5] the target is ELF1 (Homo sapiens, UniProt P32519 1-619). The settings on record: protein: recombinant; tags: N-terminal GST; dsDNA, one strand shown. The method in brief:
as §1

Experiment [6] deals with T5, EHF (Homo sapiens, UniProt Q9NZC4 1-300).
T5 sequence: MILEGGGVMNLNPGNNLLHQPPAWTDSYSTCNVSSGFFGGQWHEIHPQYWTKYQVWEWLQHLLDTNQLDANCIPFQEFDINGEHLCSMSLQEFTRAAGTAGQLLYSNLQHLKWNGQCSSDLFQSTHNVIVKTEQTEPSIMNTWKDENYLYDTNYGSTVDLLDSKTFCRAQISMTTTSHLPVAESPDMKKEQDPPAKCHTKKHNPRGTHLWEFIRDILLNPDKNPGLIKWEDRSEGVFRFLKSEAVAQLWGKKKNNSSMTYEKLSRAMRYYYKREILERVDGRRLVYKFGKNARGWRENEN
The settings on record: protein: recombinant; tags: N-terminal GST; dsDNA, one strand shown. The method in brief:
as §1

The target of experiment [7] is SPI1 (Homo sapiens, UniProt P17947 1-270). The settings on record: protein: recombinant; tags: N-terminal GST; dsDNA, one strand shown. The method in brief:
as §1

Experiment [8] deals with SPIB (Homo sapiens, UniProt Q01892 1-262). The settings on record: protein: recombinant; tags: N-terminal GST; dsDNA, one strand shown. The gist of the method:
as §1

Experiment [9] concerns the target T6, ELK3 (Homo sapiens, UniProt P41970 1-407).
T6 sequence: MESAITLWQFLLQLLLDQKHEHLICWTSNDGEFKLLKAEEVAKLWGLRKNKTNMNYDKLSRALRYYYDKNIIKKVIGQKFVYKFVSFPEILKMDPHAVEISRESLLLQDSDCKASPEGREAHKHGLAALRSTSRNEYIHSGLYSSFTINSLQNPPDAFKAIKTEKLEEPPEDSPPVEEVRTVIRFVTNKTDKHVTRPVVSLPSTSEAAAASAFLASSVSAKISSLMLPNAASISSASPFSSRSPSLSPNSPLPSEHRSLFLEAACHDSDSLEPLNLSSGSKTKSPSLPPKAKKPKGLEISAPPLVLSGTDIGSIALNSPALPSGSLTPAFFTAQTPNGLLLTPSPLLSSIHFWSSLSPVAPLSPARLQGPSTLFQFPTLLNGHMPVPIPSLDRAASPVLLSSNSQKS
Conditions: protein: recombinant; tags: N-terminal GST; dsDNA, one strand shown. The gist of the method:
as §1

The target of experiment [10] is T7, FEV (Homo sapiens, UniProt Q99581 1-238).
T7 sequence: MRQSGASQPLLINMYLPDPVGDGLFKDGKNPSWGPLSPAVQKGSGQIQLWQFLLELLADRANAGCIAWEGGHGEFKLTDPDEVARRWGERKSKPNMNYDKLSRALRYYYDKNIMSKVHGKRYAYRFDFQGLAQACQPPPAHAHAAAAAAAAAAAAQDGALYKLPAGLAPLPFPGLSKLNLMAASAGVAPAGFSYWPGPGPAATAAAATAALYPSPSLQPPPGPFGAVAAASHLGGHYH
Conditions: protein: recombinant; tags: N-terminal GST; dsDNA, one strand shown. The gist of the method:
as §1

The target of experiment [11] is ETV5 (Homo sapiens, UniProt P41161 1-510). The settings on record: protein: recombinant; tags: N-terminal GST; dsDNA, one strand shown. The method in brief: as §1
Chain of ETV5 (P41161 whole entry): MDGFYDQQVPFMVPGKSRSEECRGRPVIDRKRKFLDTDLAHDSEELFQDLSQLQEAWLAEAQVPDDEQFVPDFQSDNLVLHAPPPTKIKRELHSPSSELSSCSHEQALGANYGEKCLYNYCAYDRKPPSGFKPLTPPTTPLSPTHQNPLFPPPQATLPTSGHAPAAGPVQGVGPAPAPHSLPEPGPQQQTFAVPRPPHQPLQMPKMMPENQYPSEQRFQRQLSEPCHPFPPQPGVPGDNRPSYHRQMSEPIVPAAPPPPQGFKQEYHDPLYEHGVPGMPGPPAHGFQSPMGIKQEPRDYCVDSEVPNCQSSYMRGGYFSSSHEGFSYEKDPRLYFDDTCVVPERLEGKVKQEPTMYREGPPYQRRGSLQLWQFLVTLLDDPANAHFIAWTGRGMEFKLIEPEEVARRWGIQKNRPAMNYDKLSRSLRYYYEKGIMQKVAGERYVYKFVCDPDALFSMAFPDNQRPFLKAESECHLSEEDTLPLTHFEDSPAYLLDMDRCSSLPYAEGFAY
Experiment [12] deals with HSF1 (Homo sapiens, UniProt Q00613 1-529). The settings on record: protein: recombinant; tags: N-terminal GST; chain copies: 3; dsDNA, one strand shown. The method in brief:
as §1

The target in experiment [13] is T8, SPIC (Homo sapiens, UniProt Q8N5J4 1-248).
T8 sequence: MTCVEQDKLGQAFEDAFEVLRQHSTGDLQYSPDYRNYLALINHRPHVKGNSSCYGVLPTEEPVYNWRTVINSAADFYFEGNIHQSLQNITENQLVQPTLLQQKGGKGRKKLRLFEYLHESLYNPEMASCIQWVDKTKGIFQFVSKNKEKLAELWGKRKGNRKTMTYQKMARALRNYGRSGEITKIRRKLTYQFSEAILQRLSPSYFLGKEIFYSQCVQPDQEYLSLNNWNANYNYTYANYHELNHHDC
The settings on record: protein: recombinant; tags: N-terminal GST; dsDNA, one strand shown. The gist of the method: as §1

Experiment [14] concerns the target ELF4 (Homo sapiens, UniProt Q99607 1-663). The settings on record: protein: recombinant; tags: N-terminal GST; dsDNA, one strand shown. The gist of the method: as §1
Experiment [15] deals with T9, ELK4 (Homo sapiens, UniProt P28324-2 1-405).
T9 sequence: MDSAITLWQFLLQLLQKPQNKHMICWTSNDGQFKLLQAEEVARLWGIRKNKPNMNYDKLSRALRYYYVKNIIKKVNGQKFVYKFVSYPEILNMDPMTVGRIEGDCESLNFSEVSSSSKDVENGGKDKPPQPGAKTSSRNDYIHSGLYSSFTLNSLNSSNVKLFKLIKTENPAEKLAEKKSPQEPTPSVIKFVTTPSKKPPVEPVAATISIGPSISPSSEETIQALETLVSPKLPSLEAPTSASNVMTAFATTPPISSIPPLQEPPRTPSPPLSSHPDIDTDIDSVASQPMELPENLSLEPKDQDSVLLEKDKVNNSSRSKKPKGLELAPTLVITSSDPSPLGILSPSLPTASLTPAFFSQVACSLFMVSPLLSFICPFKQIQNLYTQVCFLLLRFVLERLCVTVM
The settings on record: protein: recombinant; tags: N-terminal GST; dsDNA, one strand shown. The method in brief: as §1

Experiment [16] deals with T10, ETV2 (Homo sapiens, UniProt O00321 1-342).
T10 sequence: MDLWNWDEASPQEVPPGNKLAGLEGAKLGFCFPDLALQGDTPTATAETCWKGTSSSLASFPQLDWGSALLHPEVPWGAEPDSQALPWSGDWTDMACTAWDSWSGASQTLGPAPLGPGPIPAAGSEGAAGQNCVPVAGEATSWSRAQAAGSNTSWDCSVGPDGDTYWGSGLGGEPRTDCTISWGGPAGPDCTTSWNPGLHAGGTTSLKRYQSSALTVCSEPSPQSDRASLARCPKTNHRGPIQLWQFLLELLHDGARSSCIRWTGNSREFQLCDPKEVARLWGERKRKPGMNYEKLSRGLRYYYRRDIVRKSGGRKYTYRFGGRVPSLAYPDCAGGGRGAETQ
The settings on record: protein: recombinant; tags: N-terminal GST; dsDNA, one strand shown. The method in brief: as §1

Experiment [17] addresses T11, ELF3 (Homo sapiens, UniProt P78545 1-371).
T11 sequence: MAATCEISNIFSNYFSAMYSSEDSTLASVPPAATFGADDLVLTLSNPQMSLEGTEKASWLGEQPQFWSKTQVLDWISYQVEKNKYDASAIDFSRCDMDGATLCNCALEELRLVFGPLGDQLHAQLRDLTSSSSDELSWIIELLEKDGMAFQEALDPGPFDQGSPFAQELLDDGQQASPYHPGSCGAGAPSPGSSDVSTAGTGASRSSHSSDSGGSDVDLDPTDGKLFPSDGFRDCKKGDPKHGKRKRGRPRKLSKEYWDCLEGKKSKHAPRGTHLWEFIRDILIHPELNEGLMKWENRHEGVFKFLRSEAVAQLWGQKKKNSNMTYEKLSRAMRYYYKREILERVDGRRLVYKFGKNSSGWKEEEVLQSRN
Conditions: protein: recombinant; tags: N-terminal GST; dsDNA, one strand shown. The method in brief:
as §1

The target of experiment [18] is ETV1 (Homo sapiens, UniProt P50549 1-477). The settings on record: protein: recombinant; tags: N-terminal GST; dsDNA, one strand shown. The gist of the method:
as §1

Chain of HSF1 (Q00613 whole entry): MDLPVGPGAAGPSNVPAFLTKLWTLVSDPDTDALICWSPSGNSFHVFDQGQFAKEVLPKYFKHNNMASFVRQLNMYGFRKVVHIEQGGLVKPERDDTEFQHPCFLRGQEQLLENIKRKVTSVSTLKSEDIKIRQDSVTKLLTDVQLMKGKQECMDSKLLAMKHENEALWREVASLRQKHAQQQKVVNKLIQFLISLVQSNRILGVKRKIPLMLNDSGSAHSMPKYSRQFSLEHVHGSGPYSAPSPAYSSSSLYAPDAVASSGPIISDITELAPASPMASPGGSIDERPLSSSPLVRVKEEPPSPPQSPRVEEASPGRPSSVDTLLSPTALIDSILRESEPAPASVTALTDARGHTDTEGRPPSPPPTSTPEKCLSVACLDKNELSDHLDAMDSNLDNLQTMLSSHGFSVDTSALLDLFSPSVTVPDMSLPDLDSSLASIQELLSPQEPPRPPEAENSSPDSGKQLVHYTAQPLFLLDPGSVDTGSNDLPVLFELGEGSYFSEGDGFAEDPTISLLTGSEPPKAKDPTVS
Chain of ELF4 (Q99607 whole entry): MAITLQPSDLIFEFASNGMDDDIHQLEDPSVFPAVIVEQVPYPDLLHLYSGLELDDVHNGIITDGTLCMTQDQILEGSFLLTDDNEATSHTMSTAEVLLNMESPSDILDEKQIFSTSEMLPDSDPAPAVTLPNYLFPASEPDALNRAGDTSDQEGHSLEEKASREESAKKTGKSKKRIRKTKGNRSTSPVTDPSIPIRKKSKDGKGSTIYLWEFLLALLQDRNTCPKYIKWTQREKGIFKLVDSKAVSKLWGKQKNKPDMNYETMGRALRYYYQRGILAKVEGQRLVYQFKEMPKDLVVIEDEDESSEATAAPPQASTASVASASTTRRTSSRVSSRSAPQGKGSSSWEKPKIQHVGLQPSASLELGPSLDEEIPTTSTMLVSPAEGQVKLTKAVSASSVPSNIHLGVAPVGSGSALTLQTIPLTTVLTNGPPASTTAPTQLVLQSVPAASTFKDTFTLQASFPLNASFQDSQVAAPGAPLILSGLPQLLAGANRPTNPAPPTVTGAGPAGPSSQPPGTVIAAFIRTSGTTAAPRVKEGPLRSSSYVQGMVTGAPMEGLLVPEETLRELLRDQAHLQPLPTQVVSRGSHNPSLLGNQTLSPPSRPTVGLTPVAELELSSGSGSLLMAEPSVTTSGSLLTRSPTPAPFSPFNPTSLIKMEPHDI
Chain of SPIB (Q01892 whole entry): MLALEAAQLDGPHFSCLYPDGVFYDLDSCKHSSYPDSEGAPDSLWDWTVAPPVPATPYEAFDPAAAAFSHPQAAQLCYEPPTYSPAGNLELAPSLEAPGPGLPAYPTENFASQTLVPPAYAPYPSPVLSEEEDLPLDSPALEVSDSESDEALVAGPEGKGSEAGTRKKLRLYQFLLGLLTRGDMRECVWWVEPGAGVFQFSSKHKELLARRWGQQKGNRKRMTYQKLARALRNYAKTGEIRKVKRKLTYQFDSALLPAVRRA
Chain of ETV1 (P50549 whole entry): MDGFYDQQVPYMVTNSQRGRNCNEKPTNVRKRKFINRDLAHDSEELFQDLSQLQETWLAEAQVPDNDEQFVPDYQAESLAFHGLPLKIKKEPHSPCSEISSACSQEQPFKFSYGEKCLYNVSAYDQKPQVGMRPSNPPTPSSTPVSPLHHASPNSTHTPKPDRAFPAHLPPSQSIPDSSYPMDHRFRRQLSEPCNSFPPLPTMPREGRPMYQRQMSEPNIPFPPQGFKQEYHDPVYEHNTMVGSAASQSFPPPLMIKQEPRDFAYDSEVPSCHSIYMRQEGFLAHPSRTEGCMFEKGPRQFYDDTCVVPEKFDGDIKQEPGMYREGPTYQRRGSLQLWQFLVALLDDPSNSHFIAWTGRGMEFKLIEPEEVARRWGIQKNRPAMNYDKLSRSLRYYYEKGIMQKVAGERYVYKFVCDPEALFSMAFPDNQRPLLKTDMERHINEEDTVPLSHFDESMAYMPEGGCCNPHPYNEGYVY
Chain of ELF1 (P32519 whole entry): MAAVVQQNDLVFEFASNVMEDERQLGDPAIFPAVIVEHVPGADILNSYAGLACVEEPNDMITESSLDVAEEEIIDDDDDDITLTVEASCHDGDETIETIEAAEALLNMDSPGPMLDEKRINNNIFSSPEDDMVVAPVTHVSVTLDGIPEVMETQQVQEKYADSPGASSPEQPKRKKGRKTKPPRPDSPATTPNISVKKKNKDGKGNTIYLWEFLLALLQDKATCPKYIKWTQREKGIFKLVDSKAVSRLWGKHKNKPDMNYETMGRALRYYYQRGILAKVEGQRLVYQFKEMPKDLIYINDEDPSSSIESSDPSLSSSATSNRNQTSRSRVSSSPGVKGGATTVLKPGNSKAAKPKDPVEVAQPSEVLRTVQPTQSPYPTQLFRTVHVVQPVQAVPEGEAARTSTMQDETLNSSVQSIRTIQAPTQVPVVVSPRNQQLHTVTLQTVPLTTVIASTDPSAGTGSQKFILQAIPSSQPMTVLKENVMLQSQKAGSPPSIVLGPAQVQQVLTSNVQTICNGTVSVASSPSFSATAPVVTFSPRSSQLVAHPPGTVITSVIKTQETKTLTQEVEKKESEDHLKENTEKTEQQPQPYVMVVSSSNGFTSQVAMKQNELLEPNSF

Consider TCCGTC, for which the binding signal in experiment [1] is 1.24 fold enrichment (6-mer frequency, TF over GST control); in [2], 1.43 fold enrichment (6-mer frequency, TF over GST control); in [3], 1.29 fold enrichment (6-mer frequency, TF over GST control); in experiment [4], 1.49 fold enrichment (6-mer frequency, TF over GST control); in experiment [5], 1.36 fold enrichment (6-mer frequency, TF over GST control); in experiment [6], 1.41 fold enrichment (6-mer frequency, TF over GST control). Besides, the binding signal was 1.28 fold enrichment (6-mer frequency, TF over GST control) in [7]; 1.56 fold enrichment (6-mer frequency, TF over GST control) in experiment [8]; 1.47 fold enrichment (6-mer frequency, TF over GST control) in [9]; 1.38 fold enrichment (6-mer frequency, TF over GST control) in experiment [10]; 1.31 fold enrichment (6-mer frequency, TF over GST control) in experiment [11]; 1.04 fold enrichment (6-mer frequency, TF over GST control) in experiment [12]. The binding signal in [13] was 1.38 fold enrichment (6-mer frequency, TF over GST control); in [14], 1.42 fold enrichment (6-mer frequency, TF over GST control); in experiment [15], 1.3 fold enrichment (6-mer frequency, TF over GST control); in experiment [16], 1.35 fold enrichment (6-mer frequency, TF over GST control); in experiment [17], 1.27 fold enrichment (6-mer frequency, TF over GST control); in experiment [18] it was 1.42 fold enrichment (6-mer frequency, TF over GST control).

(Values after article PMC7862700, “An all-to-all approach to the identification of sequence-specific readers for epigenetic DNA modifications on cytosine”.)
